Consider 54 compounds from ChEMBL document CHEMBL3988442, “University of Dundee, Small-Polar-MMV Screening Library” (2021).

Each structure is given as a SMILES string. Among all 48,000 compounds or so, about 13,000 (27%) showed an effect of 50% or more. This is one part of the list.

In the test the test system is Wolbachia pipientis. As to the kind of experiment: Anti-Wolbachia Cell-Based Screen. It counts as functional. Further details: scale not given: in the data most compounds retested in dose-response had high values. As to conditions: 5 µM.
Consider `COC(=O)C(c1cc(F)ccc1F)N(C)C(=O)c1cccnc1O` (centres undefined), for which the “Percent Effect” value is given as 1.784%. Next, `COC(CNC(=O)c1cn(C)nn1)c1ccc(C)s1` (centres undefined): -8.016%. The value for `CCn1nc(CC(C)C)cc1C(=O)N1CCN([C@H]2CCCC[C@@H]2O)CC1` was 0.6704%; that for `CCc1c(C)sc(NC(=O)CN2CCOCC2)c1C(=O)OC` was 123.3%; that for `CC(C)(C)c1nc(CN2CCCC(Cn3cncn3)C2)no1` (centres undefined) was 114.7%. Next, `Cc1nc(C)c(C(=O)N2CCc3nnc(C4CCCN4C)n3CC2)s1` (centres undefined): 98.46%; `Cc1noc(C)c1CN1CCc2ncnc(-c3ccncc3)c2CC1.O=C(O)C(F)(F)F.O=C(O)C(F)(F)F`: 90.01%; `Cc1nn(C)cc1CN1CCCCCC1c1ccc(Cl)cc1` (centres undefined): 98.47%.

As to `O=C(O)C(F)(F)F.O=C(O)C(F)(F)F.c1c(CN2CCCC2)nc2n1CCN(C1CCOCC1)C2`, the “Percent Effect” value stood at 102.1%. In the case of `CCCN(C(=O)COCC)c1cccc(C)c1`, the “Percent Effect” value is recorded as -29.78%. For the compound `Cc1cnc(N2CCC[C@@H]3CN(S(C)(=O)=O)C[C@@H]32)nc1`, the “Percent Effect” value was 11.33%. As to `Cc1ccc(C(=O)NCCS(=O)(=O)Cc2ccccc2)c(=O)[nH]1`, the “Percent Effect” value was -6.765%. The value for `Cc1nc(C2CCCN(C(=O)c3sc(C)nc3C)C2)no1` (centres undefined) was -10.94%; that for `CCCN1C[C@H]2CC[C@@H]1CN(C(=O)c1ccc(N(C)CCO)cc1)C2` was -0.2946%; that for `CCOc1ccccc1C(C(=O)O)N(C)Cc1nc(C)c[nH]1` (centres undefined) was 110.9%. The value for `c1csc(-c2nc(CN3CCOC(Cn4cncn4)C3)cs2)c1` (centres undefined) was -0.6055%. Next, `Cc1nc(Nc2nccs2)cc(C2CCCN2C2CCOCC2)n1` (centres undefined): -3.7%. Turning to `CC(C)(O)CCc1cccc(C(=O)N2CCC3(CCO3)CC2)c1`, the “Percent Effect” value is on record as 8.25%. The value for `Cc1cc(C)n(CC2CN(CC(=O)N3CCNC3=O)CCO2)n1` (centres undefined) was 88.91%.

As for `Cc1ccccc1OCCC(=O)OC(C)C(=O)Nc1sccc1C(N)=O` (centres undefined), the “Percent Effect” value is 15.81%. The value for `CN(C)C(=O)C1CN(Cc2ccc(C#N)cc2)c2ccccc2O1` (centres undefined) was -2.727%. Next, `CS(=O)(=O)N1C[C@@H]2OCC(=O)N(CC3CCC3)[C@@H]2C1`: -1.197%. For the compound `Cc1cc(Br)c(O)c(-c2nc(N3CCCCC3)sc2C)c1`, the “Percent Effect” value is recorded as 122.7%. With `CC(C)(C)c1nc(CN2CCOC(Cn3cncn3)C2)cs1` (centres undefined), the “Percent Effect” value stood at 103.7%.

For `CS(=O)(=O)N1CC[C@H]2[C@H](C[C@@H](Cn3cncn3)N2CC2CC2)C1.O=C(O)C(F)(F)F`, the “Percent Effect” value is -10.6%. The value for `Cc1cnn(CC(C)NCc2csc(-c3ccco3)n2)c1` (centres undefined) was 6.093%. As to `Cc1cnn(C2CCCN(C(=O)c3cccc(Cn4ccnc4)c3)C2)c1` (centres undefined), the “Percent Effect” value came out at 6.448%. `CC(=O)NCC(=O)N1CCCC1c1ccc(CN2CCOCC2)cn1` (centres undefined): the “Percent Effect” value was determined as 87.68%.

`CNC(=O)[C@H]1C[C@@H]2CN(S(=O)(=O)c3ccc(OC)cc3)C[C@@H]2N1C.O=C(O)C(F)(F)F`: the “Percent Effect” value was determined as -8.898%. The value for `Cc1sc2nc(SC(C)c3nc(C(C)C)no3)nc(N)c2c1C` (centres undefined) was 10.39%; that for `CC(NC1(CNC(=O)CC2CCCC2)CCOCC1)c1ccccc1` (centres undefined) was -11.89%. The value for `CC(C)CC(C)NC1CCN(c2ccc(-c3cscn3)cc2)CC1` (centres undefined) was 3.924%. `CO[C@@H]1CCN(S(=O)(=O)c2cn(C)cn2)[C@H]1Cc1ccncc1.O=C(O)C(F)(F)F`: the “Percent Effect” value is 7.215%. The value for `CCOC(C)C(=O)NCc1cccc(CN2CCCCCC2)c1` (centres undefined) was 0.5451%; that for `CCCc1nc(C)c(C(=O)NC2CCN(c3ncccn3)CC2)s1` was -4.746%. Turning to `Cc1nc(C)n(C2CCCN(C(=O)Cc3n[nH]c4ccccc34)C2)n1` (centres undefined), the “Percent Effect” value was -3.08%. In the case of `CN1CCN(Cc2ccccc2Oc2ccc(C(N)=O)cn2)CC1`, the “Percent Effect” value was found to be -9.578%. `O=C(CN1CCCC(c2ncc[nH]2)C1)NCC(F)(F)F` (centres undefined): the “Percent Effect” value is on record as -4.538%. Regarding `CNc1cccc(C2CCN(C(=O)c3cccnc3)CC2)n1`, the “Percent Effect” value came out at 107.8%. As for `Cn1cc(C[C@H]2[C@@H](O)CCN2C(=O)C2CCC2)cn1`, the “Percent Effect” value is -13.15%. The value for `CC(=O)N1CCN(c2cc(C3CN(C)CCO3)nc(C)n2)CC1` (centres undefined) was -11.29%; that for `CCc1ccc(CN2CCc3ncnc(-c4cccnc4)c3CC2)o1.O=C(O)C(F)(F)F.O=C(O)C(F)(F)F` was 106.1%. Next, `CCOc1cc(C(=O)N2CCCC(n3cncn3)C2)ccc1C` (centres undefined): 31.02%; `Cl.OC(CNCc1ccccc1C(F)(F)F)c1ccccc1` (centres undefined): -21.52%. Next, `CC(=O)NC(c1cc(F)ccc1F)C1CC1` (centres undefined): 0.9467%; `CN(C)Cc1nn(C)c2c1CN(C(=O)c1cccc(C#N)c1)C2`: 110.3%. `O=C(c1ccccc1)C1CCN(c2cncc(-n3cccn3)n2)CC1`: the “Percent Effect” value is recorded as 6.831%. Next, `CC(=O)N(C)CC(=O)Nc1cc(C(F)(F)F)c[nH]c1=O`: -5.133%; `O=S(=O)(c1ccc(C(F)(F)F)cc1)N1CCC(OCc2ccccn2)C1` (centres undefined): -13.15%; `Cc1cc(-c2cnc(NCc3ccccn3)nc2C(C)C)on1`: 93.57%.

In the case of `COc1ccccc1CN1CC[C@H]2C[C@H](C(=O)N3CCCC3)O[C@H]2C1.O=C(O)C(F)(F)F`, the “Percent Effect” value is recorded as -2.148%. On to `O=C(c1ccc[nH]1)N1CCc2nnc(Cn3cccn3)n2CC1`, for which the “Percent Effect” value came out at 121.3%. The value for `O=C(O)C(F)(F)F.O=C([C@H]1CN(Cc2ccc(F)cc2)C[C@H]2OCC[C@@H]12)N1CCCO1` was 1.984%; that for `CCN1CCN(C2CCN(Cc3ccc(Cl)s3)CC2)C1=O` was -13.73%.
